Test results: PubChem BioAssay
For part of these data: Potency and affinity values are given separately. Activity calls are given as the source filed them. Unless noted, no rule for the calls is given here.

Key:
[1] = antimalarial activity against Dd2 strain (AID 2302;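 active = growth inhibition above 50% at the single 2 µM test dose, taken to imply half-maximal potency below 2 µM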;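 also: 0% = DMSO untreated growth and 100% = chloroquine plus artemisinin killed control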); settings: P. falciparum Dd2 in RBCs, LDH growth readout, 72 h; at 2 µM; stronger effect = higher value
[2] = HepG2 cytotoxicity, primary screen, cytotoxicity control for P. falciparum antimalarial project, cell-based, ATP luminescence (AID 2303;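 active = inhibition above 50%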;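 also: 0% = DMSO wells and 100% = digitonin-killed cells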); settings: HepG2 viability, 24-48 h, at 10 µM, stronger effect = higher value
[3] = target: L-lactate dehydrogenase (Plasmodium falciparum (isolate CDC / Honduras)) (UniProt Q27743); experiment: PfLDH activity inhibition – cell lysate, 3D7 strain, counter-screen for P. falciparum growth inhibition project (AID 2304);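 also: 0% = vehicle and 100% = reference inhibitor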; settings: P. falciparum 3D7 crude extract, LDH APAD/NBT absorbance; at 2 µM; stronger effect = higher value
[4] = inhibition of 3D7 malaria parasite growth – strain 3D7 (AID 2306);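 also: 0% = DMSO wells and 100% = chloroquine plus artemisinin control wells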; settings: P. falciparum 3D7 erythrocytic growth, LDH absorbance, 72 h; at 2 µM; stronger effect = higher value
[5] = target: Calcium-dependent protein kinase 1 (Plasmodium falciparum (isolate 3D7)) (UniProt P62344); experiment: PfCDPK1 kinase inhibitors, biochemical, TCAMS library (AID 1159585; cut-off not given, nearly all actives have IC50 up to about 0.98 µM;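 also: inhibitors leave more ATP so luminescence rises with inhibition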); settings: recombinant PfCDPK1, Kinase-Glo ATP depletion luminescence
[6] = target: Plasmodium falciparum protein kinase 6 (PK6, PF3D7_1337100) (UniProt Q8IDW1); experiment: PfPK6 kinase inhibitors, biochemical, TCAMS library (AID 1159586); settings: recombinant PfPK6, Kinase-Glo ATP depletion luminescence
[7] = target: Protein kinase 7 (PK7), Plasmodium falciparum 3D7 (PF3D7_0213400) (UniProt Q7YTF7); experiment: inhibition of Plasmodium PK7 catalytic activity – biochemical, TCAMS antimalarial set, Kinase-Glo luminescence (AID 1159587); settings: recombinant PfPK7, Kinase-Glo ATP depletion luminescence
[8] = target: Calcium-dependent protein kinase 4 (Plasmodium falciparum (isolate 3D7)) (UniProt Q8IBS5); experiment: PfCDPK4 kinase inhibitors, biochemical, TCAMS library (AID 1159588; cut-off not given, nearly all actives have IC50 up to about 0.91 µM); settings: recombinant PfCDPK4, Kinase-Glo ATP depletion luminescence
Chain of Calcium-dependent protein kinase 4 (Plasmodium falciparum (isolate 3D7)) (Q8IBS5 whole entry, looked up): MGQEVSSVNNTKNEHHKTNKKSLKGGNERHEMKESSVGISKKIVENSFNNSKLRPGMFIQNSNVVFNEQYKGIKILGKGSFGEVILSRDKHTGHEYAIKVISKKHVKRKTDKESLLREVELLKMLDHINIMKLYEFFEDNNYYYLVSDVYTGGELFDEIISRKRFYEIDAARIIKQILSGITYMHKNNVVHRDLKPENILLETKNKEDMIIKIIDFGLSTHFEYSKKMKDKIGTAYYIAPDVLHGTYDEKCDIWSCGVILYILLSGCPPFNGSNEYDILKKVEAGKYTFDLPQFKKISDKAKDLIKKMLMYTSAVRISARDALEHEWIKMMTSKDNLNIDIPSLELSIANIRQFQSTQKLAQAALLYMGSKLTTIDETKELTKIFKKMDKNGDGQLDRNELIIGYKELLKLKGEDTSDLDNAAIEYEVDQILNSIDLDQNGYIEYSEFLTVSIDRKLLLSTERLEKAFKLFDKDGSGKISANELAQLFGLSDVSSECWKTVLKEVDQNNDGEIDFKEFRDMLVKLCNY

Chain of Protein kinase 7 (PK7), Plasmodium falciparum 3D7 (PF3D7_0213400) (Q7YTF7 1-343): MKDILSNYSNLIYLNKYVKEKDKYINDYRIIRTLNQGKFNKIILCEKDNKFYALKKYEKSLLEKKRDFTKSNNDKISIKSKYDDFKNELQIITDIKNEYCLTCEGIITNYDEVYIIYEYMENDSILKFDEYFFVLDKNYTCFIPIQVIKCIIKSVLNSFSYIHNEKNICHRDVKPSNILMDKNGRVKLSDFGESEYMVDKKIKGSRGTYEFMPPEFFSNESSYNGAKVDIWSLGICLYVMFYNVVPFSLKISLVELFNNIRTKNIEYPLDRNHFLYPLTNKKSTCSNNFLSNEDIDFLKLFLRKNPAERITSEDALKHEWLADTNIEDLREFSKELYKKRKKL
Chain of Calcium-dependent protein kinase 1 (Plasmodium falciparum (isolate 3D7)) (P62344 whole entry, looked up): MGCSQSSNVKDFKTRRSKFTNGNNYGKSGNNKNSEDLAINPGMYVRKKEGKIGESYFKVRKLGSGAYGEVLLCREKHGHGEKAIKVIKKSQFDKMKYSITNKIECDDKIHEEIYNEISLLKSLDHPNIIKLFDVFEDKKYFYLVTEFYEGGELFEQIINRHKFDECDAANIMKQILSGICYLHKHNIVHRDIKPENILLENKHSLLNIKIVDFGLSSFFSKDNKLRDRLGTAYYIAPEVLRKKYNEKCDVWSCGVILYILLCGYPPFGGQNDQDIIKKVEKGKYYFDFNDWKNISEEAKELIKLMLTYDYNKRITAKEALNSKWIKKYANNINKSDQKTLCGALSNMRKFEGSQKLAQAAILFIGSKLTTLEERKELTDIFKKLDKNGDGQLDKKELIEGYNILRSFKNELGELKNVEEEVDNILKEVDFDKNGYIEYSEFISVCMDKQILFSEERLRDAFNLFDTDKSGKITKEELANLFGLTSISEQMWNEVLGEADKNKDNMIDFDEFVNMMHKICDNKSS
Chain of Plasmodium falciparum protein kinase 6 (PK6, PF3D7_1337100) (Q8IDW1 1-305): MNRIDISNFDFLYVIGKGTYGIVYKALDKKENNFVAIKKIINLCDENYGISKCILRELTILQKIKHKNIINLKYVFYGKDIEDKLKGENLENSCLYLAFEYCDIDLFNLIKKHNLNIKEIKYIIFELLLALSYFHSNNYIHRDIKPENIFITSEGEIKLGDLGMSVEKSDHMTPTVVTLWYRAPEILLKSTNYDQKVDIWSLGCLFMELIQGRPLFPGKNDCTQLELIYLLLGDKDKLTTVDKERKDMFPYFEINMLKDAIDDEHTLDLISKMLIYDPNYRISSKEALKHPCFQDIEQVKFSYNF
Chain of L-lactate dehydrogenase (Plasmodium falciparum (isolate CDC / Honduras)) (Q27743 whole entry, looked up): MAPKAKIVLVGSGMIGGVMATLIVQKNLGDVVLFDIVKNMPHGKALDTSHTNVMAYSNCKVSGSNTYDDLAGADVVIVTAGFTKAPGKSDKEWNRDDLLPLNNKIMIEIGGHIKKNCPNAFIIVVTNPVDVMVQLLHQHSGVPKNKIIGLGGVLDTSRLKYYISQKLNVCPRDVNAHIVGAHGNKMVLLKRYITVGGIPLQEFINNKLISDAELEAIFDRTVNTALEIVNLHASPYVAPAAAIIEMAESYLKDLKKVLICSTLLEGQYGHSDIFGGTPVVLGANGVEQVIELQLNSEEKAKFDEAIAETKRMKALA

O=C(c1ccc(-c2ccc(-c3nc4ccc(F)cc4[nH]3)cc2)cc1)N1CCCCC1CN1CCC(O)C1 (stereo not drawn)
inactive: inhibition [2] 24% | inhibition [3] -1% | outcome [5] | outcome [6] | outcome [7] | outcome [8]
active: growth inhibition [1] 100% | growth inhibition [4] 90%

Cc1cccc(Nc2nc(N)c3ccccc3n2)c1
inactive: growth inhibition [1] 49% | inhibition [2] 1% | inhibition [3] 3% | outcome [5] | outcome [6] | outcome [7] | outcome [8]
active: growth inhibition [4] 99%

CCN(CC)CCN(Cc1ccc(-c2ccc(C(F)(F)F)cc2)cc1)C(=O)Cn1c(CCC2CCCCC2)nc(=O)c2ccccc21
active: growth inhibition [4] 87%
inactive: growth inhibition [1] 25% | inhibition [2] 32% | inhibition [3] 3% | outcome [5] | outcome [6] | outcome [7] | outcome [8]

CCCCn1c(SC(C)C)nc2c(c1=O)C1(CCCCC1)Cc1ccccc1-2
inactive: inhibition [2] 1% | inhibition [3] -2% | outcome [5] | outcome [6] | outcome [7] | outcome [8]
active: growth inhibition [1] 60% | growth inhibition [4] 99%

Oc1cccc(Nc2ccnc3cc(-c4cc5ccccc5o4)ccc23)c1
active: growth inhibition [1] 71% | growth inhibition [4] 102%
inactive: inhibition [2] 9% | inhibition [3] -1% | outcome [5] | outcome [6] | outcome [7] | outcome [8]

O=C(Nc1ccnc(N2CCCN(Cc3cccc(O)c3)CC2)c1)c1ccc(F)cc1
inactive: growth inhibition [1] 3% | inhibition [2] 12% | inhibition [3] 4% | outcome [5] | outcome [6] | outcome [7] | outcome [8]
active: growth inhibition [4] 90%

CN(C)CCN(C)Cc1ccc(-c2ccc(NS(=O)(=O)c3cccc4cccnc34)cc2)cc1
active: growth inhibition [4] 93%
inactive: growth inhibition [1] 16% | inhibition [2] 23% | inhibition [3] -1% | outcome [5] | outcome [6] | outcome [7] | outcome [8]

CC(c1cccc(S(=O)(=O)NCc2ccc(Cl)cc2Cl)c1)N1CCC(N2CCCCC2)CC1 (stereo not drawn)
active: growth inhibition [4] 100%
inactive: growth inhibition [1] 40% | inhibition [2] 36% | inhibition [3] -2% | outcome [5] | outcome [6] | outcome [7] | outcome [8]

CC1Cc2ccccc2N1S(=O)(=O)c1cc(OCC(F)(F)F)ccc1OCC(F)(F)F (stereo not drawn)
active: growth inhibition [1] 95% | growth inhibition [4] 96%
inactive: inhibition [2] 10% | inhibition [3] 0% | outcome [5] | outcome [6] | outcome [7] | outcome [8]

COc1ccccc1N1CCN(CCCCNC(=O)c2ccc(NC(=O)c3cc(Cl)cc(Cl)c3)cc2)CC1
active: growth inhibition [1] 75% | growth inhibition [4] 101%
inactive: inhibition [2] 9% | inhibition [3] 2% | outcome [5] | outcome [6] | outcome [7] | outcome [8]

Cc1cc(NC(=O)c2ccc(S(=O)(=O)N(Cc3ccccc3)C(C)C)cc2)no1
active: growth inhibition [1] 67% | growth inhibition [4] 87%
inactive: inhibition [2] -6% | inhibition [3] -1% | outcome [5] | outcome [6] | outcome [7] | outcome [8]

Nc1nccc2ccc(-c3ccc4ncccc4c3)cc12
inactive: inhibition [3] -7% | outcome [5] | outcome [6] | outcome [7] | outcome [8]
active: growth inhibition [1] 100% | inhibition [2] 97% | growth inhibition [4] 100%

Cc1cc(CN2C(=O)C(c3ccccc3)(c3ccccc3)N=C2N)c(C(F)(F)F)o1
active: growth inhibition [1] 84% | growth inhibition [4] 97%
inactive: inhibition [2] 11% | inhibition [3] 4% | outcome [5] | outcome [6] | outcome [7] | outcome [8]

COc1c(C2CCN(CCCCNC(=O)c3cc(-c4ccc(Cl)cc4)[nH]c3C)CC2)ccc2c1CCCC2
active: growth inhibition [1] 91% | inhibition [2] 53% | growth inhibition [4] 100%
inactive: inhibition [3] -6% | outcome [5] | outcome [6] | outcome [7] | outcome [8]

CCCN(Cc1nnc(-c2cccs2)o1)C(=O)C1COc2ccccc2O1 (stereo not drawn)
inactive: growth inhibition [1] 49% | inhibition [2] 1% | inhibition [3] 0% | outcome [5] | outcome [6] | outcome [7] | outcome [8]
active: growth inhibition [4] 87%

CCc1c(C)nc(-n2nc(C)cc2NC(=O)CC(c2ccccc2)c2ccccc2)[nH]c1=O
active: growth inhibition [1] 98% | growth inhibition [4] 97%
inactive: inhibition [2] 41% | inhibition [3] -3% | outcome [5] | outcome [6] | outcome [7] | outcome [8]

Cc1cc(N2CCCC2)nc(Nc2ccc(NC(=O)c3ccco3)cc2)n1
active: growth inhibition [4] 100%
inactive: growth inhibition [1] 43% | inhibition [2] 23% | inhibition [3] -3% | outcome [5] | outcome [6] | outcome [7] | outcome [8]

Cc1cccc2[nH]c(-c3cccc(-c4cccc(CN5CCC(CO)CC5)c4)c3)nc12
inactive: inhibition [2] 4% | inhibition [3] -6% | outcome [5] | outcome [6] | outcome [7] | outcome [8]
active: growth inhibition [1] 90% | growth inhibition [4] 101%

N#Cc1cccc([C@H](O)[C@@H]2CN(CCC3CCCCC3)CC[C@@]2(O)c2ccccc2)c1
inactive: inhibition [2] -5% | inhibition [3] 3% | outcome [5] | outcome [6] | outcome [7] | outcome [8]
active: growth inhibition [1] 100% | growth inhibition [4] 98%

Cc1cc(O)c(CN(C)Cc2ccc3c(c2)OCCO3)cc1C(C)C
inactive: growth inhibition [1] 47% | inhibition [2] 10% | inhibition [3] -3% | outcome [5] | outcome [6] | outcome [7] | outcome [8]
active: growth inhibition [4] 98%

O=C(Nc1cccc(-c2ccc(-c3nc4ccc(F)cc4[nH]3)cc2)c1)c1ccncc1
active: growth inhibition [1] 96% | inhibition [2] 52% | growth inhibition [4] 101%
inactive: inhibition [3] -5% | outcome [5] | outcome [6] | outcome [7] | outcome [8]
